“And” between values parts separate entries of the source, which are not always exact repeats. Equal entries are not always repeated. Records with an inconclusive call do not appear. The source made the active and inactive calls. Unless noted, the call rests on the fitted dose curve; in most records, active means well fitted curve in the direction sought with a large enough effect; inconclusive means small, poorly fitted or top-dose-only effect, or another doubt; inactive means no such curve, though single readings can be large; an effect the other way counts as inactive or inconclusive.

These results are taken from PubChem BioAssay (NCATS).

Test [1] can be described thus: AP1 Signaling Pathway (AID 357; active means well fitted curve in either direction with a large enough effect, not every such curve was filed as active;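 further: ME-180 reporter cells stimulated with EGF at its EC50 level; on the % scale 0 is the no-effect control and ±100 the full control effect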). The following applies: ME-180 AP-1-bla reporter, EGF-induced, beta-lactamase ratio, 5 h. The procedure, abridged:
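First, ME-180 AP-1-bla cells were cultured overnight at 37 °C in low-serum Opti-MEM. Next, titrated compounds with EC50 EGF were incubated 5 hours. Finally, CCF4 was added for 2.5 hours and the 460/530 nm ratio recorded.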

Test [2] addresses Cytochrome P450 1A2 (Homo sapiens) (UniProt P05177). The test can be described thus: p450-cyp1a2 (AID 410; calls by dose curve; further: potency means the concentration at half of the fitted maximal effect). The following applies: recombinant CYP1A2, luciferin-ME demethylation, luminescence; series mostly up to 57 µM. An outline of the steps: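 O-Demethylation of luciferin 6' methyl ether by human CYP1A2 is monitored as luciferase luminescence. Substrate sits at Km (100uM); enzyme is 20nM. Values are scaled to 57 uM furafylline as maximal inhibition.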

A short description of test [3]: NFAT Signaling Pathway (AID 444; active means well fitted curve in either direction with a large enough effect, not every such curve was filed as active;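 further: carbachol stimulus at about its EC50 of 1 µM final; on the % scale 0 is the no-effect control and ±100 the full control effect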). The following applies: Jurkat NFAT-bla M1, carbachol, beta-lactamase ratio, 5 h. The procedure, abridged: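 Jurkat cells carrying an NFAT-driven β-lactamase reporter and co-transfected muscarinic M1 receptor were treated with compound plus carbachol (1 uM final, an EC50 level) for 5 h at 37 °C. CCF4 loading followed for 1 h at RT; 460/530 nm ratio gave %activity.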

The nature of test [4]: Stat Signaling Pathway (AID 446; active means well fitted curve in either direction with a large enough effect, not every such curve was filed as active;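 further: ME-180 cervical cancer cells given 40 pM IL-6 alongside compound; SIE-controlled beta-lactamase reporter measured as 460/530 nm FRET emission ratio; on the % scale 0 is the no-effect control and ±100 the full control effect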). The following applies: ME-180 (cervical carcinoma) SIE beta-lactamase reporter, IL-6 stimulated, 5 h. An outline of the steps:
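FRET read-out (405 nm excitation, 460/530 nm emission) of a beta-lactamase reporter under a STAT-inducible element in ME-180 cervical carcinoma cells. Cells with compound receive 40 pM IL-6 for 5 h. Values are normalised to AC90 stimulation and AC90 JAK-inhibitor controls.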

For test [5], the target named is Glucocorticoid receptor (Homo sapiens) (UniProt P04150). The test can be described thus: GR-GFP Redistribution (AID 450;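 active means compounds whose dose series gives a full or clear partial fitted curve of increased nuclear translocation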; further: potency means the concentration at half of the fitted maximal effect). The following applies: U2OS GR-GFP nuclear translocation, laser cytometry, 2 h.
Test [6] shares this target. Description: GR-EFC Redistribution (AID 451; calls by dose curve; further: potency means the concentration at half of the fitted maximal effect). The following applies: CHO-K1 GR-EFC translocation, beta-gal luminescence, 2 h. The procedure, abridged:
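CHO-K1 cells stably expressing nuclear-localized β-gal enzyme acceptor and GR fused C-terminally to the enzyme donor fragment; ligand-driven nuclear translocation restores β-gal by complementation. Compounds titrated up to 46 uM final, 2 h at 37 °C; luminescence read.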

In test [7] the target is Mitogen-activated protein kinase 10 (Mus musculus) (UniProt Q61831). The test can be described thus: JNK3 AlphaScreen Assay (AID 530; active means well fitted curve in either direction with a large enough effect, not every such curve was filed as active;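 further: kinase came from lysate of stimulated human HepG2 cells; signal reports phosphorylation of biotinylated GST-cJun 1-79 at Ser73 with 10 µM ATP; on the % scale 0 is the no-effect control and ±100 the full control effect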). The following applies: JNK3 lysate, c-Jun phosphorylation; series mostly up to 57.1 µM. An outline of the steps:
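Phosphorylation of biotinylated GST-cJun(1-79) at Ser73 is measured by AlphaScreen proximity luminescence. Enzyme is JNK3 in HepG2 lysates activated with interleukin-1beta and tumor necrosis factor alpha; ATP is 10 uM final.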

In test [8] the target is Guanine nucleotide-binding protein G(i) subunit alpha-1 (Homo sapiens) (UniProt P63096). The test can be described thus: qHTS Assay for Inhibitors of RGS12 GoLoco Motif Activity (Green Fluorophore) (AID 879).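 Further: 0% = labeled peptide with Gαi1 and full inhibition = labeled peptide alone without protein; negative values mean loss of peptide binding seen as reduced polarization.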 The following applies: Galphai1/FITC-RGS12 GoLoco peptide, fluorescence polarization; series mostly up to 57.1 µM. The procedure, abridged:
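A drop in FITC polarization marked displacement of the FITC-tagged RGS12 GoLoco peptide (10 nM) from Gαi1 (50 nM). Compounds were incubated 10 min at room temperature in Tris pH 7.5 buffer containing 150 mM NaCl, 0.1 mM GDP and 0.05% NP40; unlabeled peptide titration served as control.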
(In qHTS, concentration-response curves come from the screen itself.)

In test [9] the target is Pyruvate kinase (Leishmania mexicana) (UniProt Q27686). Description: qHTS Validation Assay for Inhibitors of Leishmania Mexicana Pyruvate Kinase (AID 945).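 Further: 0% = DMSO only neutral control wells.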 The following applies: purified L. mexicana pyruvate kinase, enzyme activity, E451W mutant enzyme; series mostly up to 57.5 µM. The procedure, abridged:
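Luminescent ATP detection (PKLight) after a 1 h room-temperature reaction of 0.2 nM LmPYK E451W mutant with 0.5 mM PEP and 0.1 mM ADP at pH 7.2. Activity is normalized to DMSO-only control wells.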

For test [10], the target named is Pyruvate kinase PKM (Homo sapiens) (UniProt P14618). The test can be described thus: qHTS Assay for Activators of Human Muscle Pyruvate Kinase (AID 954; active means well fitted curve in the direction sought with a large enough effect, not every such curve was filed as active;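 further: 0% = uninhibited enzyme and -100% = no enzyme or full thiadiazolimine inhibition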). The following applies: purified human muscle pyruvate kinase, luciferase-coupled luminescence, 1 h; series mostly up to 57.5 µM. An outline of the steps: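 ATP production by PKM2 detected via luciferase luminescence after 1 h room-temperature reaction (0.1 nM enzyme, PEP at Km 0.5 mM, ADP 0.1 mM, pH 7.2 imidazole buffer). Inhibition scaled to no-enzyme control; activation referenced to 0.3 nM enzyme wells.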

The target of test [11] is alpha-glucosidase (Oryza sativa, rice) (UniProt Q653V4). Description: Counterscreen for Glucocerebrosidase Inhibitors: qHTS Assay for Rice alpha-Glucosidase at pH 5.0 (AID 997).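 Further: 0% = full activity with enzyme and -100% = basal without enzyme.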 The following applies: rice alpha-glucosidase enzyme activity; series mostly up to 76.9 µM. The procedure, abridged:
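Endpoint fluorogenic assay at pH 5.0: compounds (0.7 nM to 77 uM) titrated against 4 nM rice enzyme and 400 uM 4-MU-alpha-glucoside for 20 min at room temperature; NaOH/glycine stop, read ex 365/em 440 nm, Hill-fitted AC50.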
(Counterscreens check selectivity or assay interference.)

Test [12] in a line: qHTS Assay for Lipid Storage Modulators (AID 1519; calls by dose curve). The following applies: Drosophila S3 cells, BODIPY lipid droplet/cell ratio, laser cytometry, cells loaded with oleic acid; for activity change, negative = inhibition: at 25.7 µM (top of the series). The procedure, abridged: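 Cells seeded at 5,000 per well were treated with compounds over a concentration series and loaded with oleic acid (400 uM, as added). Lipid droplet fluorescence (488 nm excitation, 500-530 nm channel) was read by laser-scanning cytometry and normalized to 20 uM Triacsin C.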

Test [13] deals with Ubiquitin carboxyl-terminal hydrolase 1 (Homo sapiens) (UniProt O94782). Description: Inhibitors of USP1/UAF1: Pilot qHTS (AID 504865).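 Further: rhodamine fluorescence freed from ubiquitin-rhodamine substrate followed over time; top concentration of the series differs between compounds; on the % scale 0 is the no-effect control and ±100 the full control effect; nearly all actives have a fitted effect of over 35% in size.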 The following applies: purified USP1/UAF1, Ub-rhodamine cleavage fluorescence; series mostly up to 54.9 µM. The procedure, abridged:
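1nM USP1/UAF1 + cpd, 15 min RT; start w/ Ub-Rho 150nM final; kinetic FL 480/540 nm, 6 reads q60 s. Buffer 50mM HEPES pH 7.8, 0.5mM EDTA, 1mM TCEP, 0.01% Tween-20, 0.1 mg/ml BSA.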

The target in test [14] is 3',5'-cyclic-AMP phosphodiesterase 4B (Homo sapiens) (UniProt Q07343). The test can be described thus: qHTS Assay for Inhibitors of PDE-IV (AID 607; active means well fitted activation curve with a large enough effect in the main read-out, with a control signal flat, not every such curve was filed as active; further: % of control where 0% means no effect). The following applies: HEK293 ACTOne CNG channel cells, membrane potential fluorescence; series mostly up to 22.9 µM. The procedure, abridged: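 Cell-based read-out of cAMP via a modified cyclic nucleotide-gated channel and membrane potential dye (535/590 nm) in HEK293 cells expressing PDE4 endogenously. Compounds tested up to 22.9 uM final; 100 uM RO 20-1724 reference.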

In test [15] the target is ATP-dependent 6-phosphofructokinase (Trypanosoma brucei brucei) (UniProt O15648). The test can be described thus: qHTS Assay to Find Inhibitors of T. brucei phosphofructokinase: hit validation (AID 492961). The following applies: T. brucei PFK, ADP-Glo luminescence; series mostly up to 24.3 µM. The procedure, abridged: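 Reaction: 0.1 M triethanolamine pH 8.0, 5 mM MgCl2, F6P 0.5 mM, ATP 0.1 mM, PFK 1.25 nM, 45 min RT. Read-out: ADP-Glo luminescence. Analysis: concentration-response fits, classed by r2 and efficacy.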

Test [16] concerns the target Luciferin 4-monooxygenase (Photinus pyralis) (UniProt P08659). Description: Biochemical firefly luciferase enzyme assay for NPC (AID 624030).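 Further: purified P. pyralis luciferase at 10 nM with luciferin and ATP substrate; 0% = DMSO and -100% = full luciferase inhibition by PTC124 control; nearly all actives have a fitted effect of over 70% in size.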 The following applies: purified P. pyralis luciferase, luminescence, 5 min; series mostly up to 58.6 µM. The procedure, abridged: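 Counter-screen for direct inhibition of the luciferase enzyme by approved-drug library compounds, run at 10 nM enzyme in 50 mM Tris acetate (final). Luminescence was read within 5 min of enzyme-buffer addition and normalized to PTC124 versus DMSO (0%).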

A short description of test [17]: qHTS profiling for inhibitors of Plasmodium falciparum proliferation (AID 504749).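 Further: 0% = DMSO vehicle and full inhibition = artemisinin control; nearly all actives have a fitted effect of over 60% in size.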 The following applies: P. falciparum in erythrocytes, SYBR Green DNA, 72 h, at 12.8 µM (top of the series). An outline of the steps: (§1)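 Quantitative HTS: compounds pinned into medium, infected erythrocytes added (0.3% parasitemia, 2.5% hematocrit), 72 h culture at 37 C under 5% CO2. Saponin/Triton lysis with SYBR Green I, overnight RT, then fluorescence read.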

Another test deals with AS120. Described as above. The following applies: P. falciparum in erythrocytes, SYBR Green DNA, 72 h; series mostly up to 28.7 µM. An outline of the steps:
as §1

Another test deals with CP238. Described as above. The following applies: P. falciparum in erythrocytes, SYBR Green DNA, 72 h; series mostly up to 12.8 µM. The procedure, abridged: as §1
The next test deals with FAB9. The description is as above. The following applies: P. falciparum in erythrocytes, SYBR Green DNA, 72 h; series mostly up to 12.8 µM. The procedure, abridged: as §1
Setting [18] is: measured here: cell count channel max response.
The mark [19] stands for this setting: measured here: lipid channel max response.
Where [20] appears, read: at 7.69 µM (top of the series) unless noted.

Chain of Cytochrome P450 1A2 (Homo sapiens) (P05177 whole entry, looked up): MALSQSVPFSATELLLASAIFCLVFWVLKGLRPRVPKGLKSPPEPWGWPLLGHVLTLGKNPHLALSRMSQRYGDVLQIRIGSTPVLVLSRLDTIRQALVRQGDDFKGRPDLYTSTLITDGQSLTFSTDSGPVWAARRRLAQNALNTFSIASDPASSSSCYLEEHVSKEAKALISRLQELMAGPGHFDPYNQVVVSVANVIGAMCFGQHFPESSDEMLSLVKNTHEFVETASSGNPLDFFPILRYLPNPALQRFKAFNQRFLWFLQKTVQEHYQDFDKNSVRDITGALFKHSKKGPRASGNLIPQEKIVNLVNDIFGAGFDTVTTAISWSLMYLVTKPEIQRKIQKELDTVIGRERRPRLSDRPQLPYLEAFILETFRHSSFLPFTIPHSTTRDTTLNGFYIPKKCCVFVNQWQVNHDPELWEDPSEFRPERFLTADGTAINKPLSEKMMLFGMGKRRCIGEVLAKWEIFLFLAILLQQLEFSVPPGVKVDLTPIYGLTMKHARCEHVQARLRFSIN
Chain of 3',5'-cyclic-AMP phosphodiesterase 4B (Homo sapiens) (Q07343 whole entry, looked up): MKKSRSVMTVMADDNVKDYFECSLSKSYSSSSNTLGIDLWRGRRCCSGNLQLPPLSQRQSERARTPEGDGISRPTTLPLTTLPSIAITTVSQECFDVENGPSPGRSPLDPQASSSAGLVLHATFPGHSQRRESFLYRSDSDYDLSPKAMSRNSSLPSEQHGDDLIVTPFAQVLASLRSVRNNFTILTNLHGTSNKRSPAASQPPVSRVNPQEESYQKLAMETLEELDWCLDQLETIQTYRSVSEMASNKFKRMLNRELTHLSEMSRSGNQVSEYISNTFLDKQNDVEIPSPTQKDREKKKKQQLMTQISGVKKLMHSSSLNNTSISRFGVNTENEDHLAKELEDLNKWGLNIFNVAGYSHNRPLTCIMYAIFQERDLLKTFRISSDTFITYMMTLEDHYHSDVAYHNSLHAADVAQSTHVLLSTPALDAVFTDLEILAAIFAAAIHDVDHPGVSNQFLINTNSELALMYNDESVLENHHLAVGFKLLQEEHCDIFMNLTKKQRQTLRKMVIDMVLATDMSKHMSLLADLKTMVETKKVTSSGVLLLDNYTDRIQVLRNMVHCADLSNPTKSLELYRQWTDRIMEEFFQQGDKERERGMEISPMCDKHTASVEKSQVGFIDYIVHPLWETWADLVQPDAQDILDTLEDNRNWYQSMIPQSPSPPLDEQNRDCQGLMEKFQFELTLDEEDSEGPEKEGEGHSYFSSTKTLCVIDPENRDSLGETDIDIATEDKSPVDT
Chain of Luciferin 4-monooxygenase (Photinus pyralis) (P08659 whole entry, looked up): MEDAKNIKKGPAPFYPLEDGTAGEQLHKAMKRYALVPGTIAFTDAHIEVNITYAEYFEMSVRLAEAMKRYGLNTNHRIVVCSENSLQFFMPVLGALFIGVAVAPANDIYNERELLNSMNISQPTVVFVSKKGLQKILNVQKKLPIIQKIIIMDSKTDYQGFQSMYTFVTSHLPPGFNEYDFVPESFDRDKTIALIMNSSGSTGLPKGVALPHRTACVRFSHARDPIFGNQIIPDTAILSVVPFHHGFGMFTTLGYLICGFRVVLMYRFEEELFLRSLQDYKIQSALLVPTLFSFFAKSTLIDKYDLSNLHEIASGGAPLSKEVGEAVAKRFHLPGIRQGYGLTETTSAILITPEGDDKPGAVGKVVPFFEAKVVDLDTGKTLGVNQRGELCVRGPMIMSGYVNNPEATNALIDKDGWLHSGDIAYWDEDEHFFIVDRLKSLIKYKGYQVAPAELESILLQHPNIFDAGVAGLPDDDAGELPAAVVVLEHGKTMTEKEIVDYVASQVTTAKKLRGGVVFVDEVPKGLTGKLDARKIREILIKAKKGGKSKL
Chain of ATP-dependent 6-phosphofructokinase (Trypanosoma brucei brucei) (O15648 whole entry, looked up): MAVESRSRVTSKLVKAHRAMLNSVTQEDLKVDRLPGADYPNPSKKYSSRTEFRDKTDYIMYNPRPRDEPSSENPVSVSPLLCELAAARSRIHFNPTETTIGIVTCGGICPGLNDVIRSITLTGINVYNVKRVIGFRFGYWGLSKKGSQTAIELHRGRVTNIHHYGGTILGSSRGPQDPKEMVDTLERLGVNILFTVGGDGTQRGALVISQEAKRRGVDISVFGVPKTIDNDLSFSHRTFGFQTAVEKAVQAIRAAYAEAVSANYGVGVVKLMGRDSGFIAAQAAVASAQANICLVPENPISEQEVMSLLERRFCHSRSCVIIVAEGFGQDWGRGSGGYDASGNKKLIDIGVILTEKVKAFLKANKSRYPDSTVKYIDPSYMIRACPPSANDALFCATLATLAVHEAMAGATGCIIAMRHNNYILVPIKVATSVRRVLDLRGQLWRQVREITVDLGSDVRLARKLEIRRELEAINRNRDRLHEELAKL
Chain of Glucocorticoid receptor (Homo sapiens) (P04150 whole entry, looked up): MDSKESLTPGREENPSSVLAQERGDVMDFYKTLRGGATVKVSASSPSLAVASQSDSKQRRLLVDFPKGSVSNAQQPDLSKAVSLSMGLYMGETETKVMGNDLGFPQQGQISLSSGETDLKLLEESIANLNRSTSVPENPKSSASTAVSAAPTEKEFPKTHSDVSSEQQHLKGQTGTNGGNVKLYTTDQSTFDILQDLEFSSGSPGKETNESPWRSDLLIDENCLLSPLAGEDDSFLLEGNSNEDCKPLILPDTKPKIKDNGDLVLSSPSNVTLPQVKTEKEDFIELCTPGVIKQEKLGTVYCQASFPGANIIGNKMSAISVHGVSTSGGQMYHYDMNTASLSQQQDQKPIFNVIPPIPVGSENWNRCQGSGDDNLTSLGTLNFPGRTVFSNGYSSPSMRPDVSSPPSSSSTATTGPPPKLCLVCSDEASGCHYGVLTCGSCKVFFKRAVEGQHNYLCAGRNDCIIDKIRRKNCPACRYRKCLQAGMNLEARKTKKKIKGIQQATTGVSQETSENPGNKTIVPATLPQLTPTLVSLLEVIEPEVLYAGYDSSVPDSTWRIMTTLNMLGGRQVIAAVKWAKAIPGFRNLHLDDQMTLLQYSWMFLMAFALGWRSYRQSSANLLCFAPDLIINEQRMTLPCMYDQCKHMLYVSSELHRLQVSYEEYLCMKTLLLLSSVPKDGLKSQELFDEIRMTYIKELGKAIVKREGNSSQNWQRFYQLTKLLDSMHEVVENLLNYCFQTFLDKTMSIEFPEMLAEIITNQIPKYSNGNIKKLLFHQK
Chain of Ubiquitin carboxyl-terminal hydrolase 1 (Homo sapiens) (O94782 whole entry, looked up): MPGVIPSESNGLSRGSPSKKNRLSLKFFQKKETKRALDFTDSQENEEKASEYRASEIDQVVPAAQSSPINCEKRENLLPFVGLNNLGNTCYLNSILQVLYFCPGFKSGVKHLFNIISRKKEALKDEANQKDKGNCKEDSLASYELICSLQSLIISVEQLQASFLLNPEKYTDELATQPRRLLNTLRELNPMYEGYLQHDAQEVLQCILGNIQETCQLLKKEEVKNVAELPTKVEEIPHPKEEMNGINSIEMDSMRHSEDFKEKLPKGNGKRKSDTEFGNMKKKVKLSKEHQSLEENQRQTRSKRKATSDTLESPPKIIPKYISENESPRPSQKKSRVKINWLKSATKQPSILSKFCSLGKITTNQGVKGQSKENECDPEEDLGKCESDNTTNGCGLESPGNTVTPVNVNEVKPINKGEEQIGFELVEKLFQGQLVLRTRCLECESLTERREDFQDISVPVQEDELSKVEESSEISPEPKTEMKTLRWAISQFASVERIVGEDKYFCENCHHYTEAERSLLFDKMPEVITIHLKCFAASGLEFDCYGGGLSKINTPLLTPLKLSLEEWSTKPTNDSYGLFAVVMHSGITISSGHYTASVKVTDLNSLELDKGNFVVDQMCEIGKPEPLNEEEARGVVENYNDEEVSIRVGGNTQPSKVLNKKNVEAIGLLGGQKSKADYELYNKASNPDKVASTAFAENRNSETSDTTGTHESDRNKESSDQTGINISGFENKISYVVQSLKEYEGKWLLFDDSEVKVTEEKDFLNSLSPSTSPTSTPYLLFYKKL
Chain of Pyruvate kinase PKM (Homo sapiens) (P14618 whole entry, looked up): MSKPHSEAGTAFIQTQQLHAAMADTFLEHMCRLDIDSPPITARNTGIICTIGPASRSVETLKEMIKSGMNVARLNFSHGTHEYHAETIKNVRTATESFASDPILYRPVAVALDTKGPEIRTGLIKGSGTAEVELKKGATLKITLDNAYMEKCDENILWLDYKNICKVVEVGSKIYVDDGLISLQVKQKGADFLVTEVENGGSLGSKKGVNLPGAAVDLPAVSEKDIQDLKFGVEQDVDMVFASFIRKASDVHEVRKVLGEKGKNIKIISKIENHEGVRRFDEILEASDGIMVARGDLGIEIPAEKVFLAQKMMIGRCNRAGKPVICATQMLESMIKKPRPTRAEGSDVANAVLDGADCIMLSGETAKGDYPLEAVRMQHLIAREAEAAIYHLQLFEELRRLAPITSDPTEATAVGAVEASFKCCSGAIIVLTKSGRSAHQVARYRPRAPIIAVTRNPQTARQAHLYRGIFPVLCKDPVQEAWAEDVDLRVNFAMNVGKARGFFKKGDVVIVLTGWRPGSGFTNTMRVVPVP
Chain of Guanine nucleotide-binding protein G(i) subunit alpha-1 (Homo sapiens) (P63096 whole entry, looked up): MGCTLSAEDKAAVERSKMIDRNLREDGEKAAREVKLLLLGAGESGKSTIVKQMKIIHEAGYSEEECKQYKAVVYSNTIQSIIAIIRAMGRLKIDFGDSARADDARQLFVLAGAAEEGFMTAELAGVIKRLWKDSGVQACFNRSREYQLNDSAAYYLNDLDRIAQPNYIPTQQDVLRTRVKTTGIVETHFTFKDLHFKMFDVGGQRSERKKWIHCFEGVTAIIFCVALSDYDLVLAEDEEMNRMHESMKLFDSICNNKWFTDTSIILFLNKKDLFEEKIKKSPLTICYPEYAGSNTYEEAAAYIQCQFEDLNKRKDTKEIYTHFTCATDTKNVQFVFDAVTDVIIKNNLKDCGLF

In the case of `CCCCCN(CCCCC)C(=O)[C@H](CCC(=O)O)NC(=O)c1ccc(Cl)c(Cl)c1`, the activity change, negative = inhibition in test [1] (at 17.2 µM (top of the series)) was -2.01% (inactive); in [1] (at 38 µM (top of the series)), 3.64% (inactive); in test [3] (at 17.2 µM (top of the series)) it was -6.01% (inactive); in [3] (at 38 µM (top of the series)), -3.5% (inactive); in [12], -1.39% (inactive). Also, the Potency result in [2], in [7], in [8] and in [13] was “inactive” each time. For the same compound, the activity, negative = inhibition is -27.7% (inactive) in test [4] (at 17.2 µM (top of the series)) and -25.5% (inactive) in test [4] (at 38 µM (top of the series)). For the same compound, the Potency in test [5] is > 46 µM (inactive) and > 20.6 µM (inactive); in test [6], > 46 µM (inactive) and > 20.6 µM (inactive). For the same compound, the result in test [9], in test [10] and in [11] was inactive. The max response is -23.7% in [12] (setting [18]) and -25% in test [12] (setting [19]).

As for `CCCN[C@@H](C)C(=O)Nc1c(C)csc1C(=O)OC`, the activity change, negative = inhibition in test [1] (setting [20]) was 8.34% [at 17.2 µM] (inactive); in [3] (setting [20]), -13.1% [at 17.2 µM] (inactive); in test [12] it was -2.12% (inactive). Moreover, the values for the Potency in test [2], in test [5] and in test [6] were 12.6 µM (active), > 20.6 µM (inactive) and > 20.6 µM (inactive), respectively. The values for the activity, negative = inhibition in test [4] (setting [20]), in test [17] (parasite line A) and in test [17] (parasite line B) were -0.411% [at 17.2 µM] (inactive), 6.61% (inactive) and 16.5% (inactive), respectively. Moreover, the Potency entry (in test [7]; in [14]; in the test on AS120; with CP238; in the test on FAB9) was “inactive” in each case. The max response in test [12] (setting [18]) is -6.57%; in [12] (setting [19]), -14.2%. For the same compound, the compound was called inactive in test [15] and in [16].

As to `NC(=O)OC[C@H](O)COc1ccc(Cl)cc1`, the activity change, negative = inhibition in [1] (setting [20]) was -4.9% [at 17.2 µM] (inactive); in test [3] (setting [20]) it was -9.21% [at 17.2 µM] (inactive); in [12] it was -1.93% (inactive). In addition, the figures for the Potency in test [2], in test [5] and in test [6] were 10 µM (active), > 20.6 µM (inactive) and > 20.6 µM (inactive), respectively. The activity, negative = inhibition in [4] (setting [20]) is 14.1% [at 17.2 µM] (inactive); in test [17] (parasite line A), -2.39% (inactive); in test [17] (parasite line B), -7.73% (inactive). Also, the Potency result (in test [7]; in [14]; in the test on AS120; in the test with CP238; in the test on FAB9) was “inactive” each time. Moreover, the max response was found to be 14% in test [12] (setting [18]) and 12% in test [12] (setting [19]). In addition, the compound was called inactive in test [15] and in [16].

Consider `COc1ccccc1OC[C@H](O)COC(N)=O`, for which the activity change, negative = inhibition in test [1] (setting [20]) was -6.22% [at 17.2 µM] (inactive); in [3] (setting [20]), -5.33% [at 17.2 µM] (inactive); in test [12] it was 1.49% (inactive). The Potency in test [2] was 10 µM (active); in test [5], > 20.6 µM (inactive); in test [6], > 20.6 µM (inactive). Besides, the activity, negative = inhibition in [4] (setting [20]) is 10.4% [at 17.2 µM] (inactive); in test [17] (parasite line A), 3.95% (inactive); in test [17] (parasite line B) it was 18.1% (inactive). Besides, the Potency entry (in test [7]; in test [14]; in [13]; in the test with AS120; in the test on CP238; with FAB9) was “inactive” in each case. Besides, the max response in test [12] (setting [18]) was -1.12%; in [12] (setting [19]) it was 2.55%. For the same compound, the compound was called inactive in test [15] and in [16].
